The campaign covered roughly 290,000 compounds. About 890 (0.31%) were called active. Cut-off read from the data, not from the text of the source: active = inhibition mostly above about 52% (no sharp cut-off); inactive = mostly below about 76%. Shown is part of a subset that was picked to be rich in actives.
Assay: inhibitors of HIV fusion peptide binding, primary screen, biochemical, uHTS, fluorescence dequenching (AID 1986)
Details: cell-free peptide binding, 30 min, stronger effect = higher value
[1] = measured here: repeat confirmation average inhibition, at 18.6 µM

COc1ccc(OC)c(CNC(=O)CCC(=O)N2Cc3cccc(OC)c3Oc3ncccc32)c1
inhibition (at 20 µM): 1.2% (inactive)

Cc1cc(NC(=O)COC(=O)CCS(=O)(=O)c2ccc(Cl)cc2)no1
inhibition (at 20 µM): 1.1% (inactive)

CC(=O)Nc1sc(N/N=C/c2ccc(C)cc2)nc1-c1ccc(C)cc1
inhibition (at 20 µM): -3% (inactive)

Cc1nc2c(C(=O)NCCc3ccccc3Cl)c[nH]n2c(=O)c1Cl
inhibition (at 20 µM): 56.9% (active)

C=CCn1c(SC(C)C(=O)NCc2ccc3c(c2)OCO3)nnc1C1CCCCC1 (centres undefined)
inhibition (at 20 µM): -0.3% (inactive)

Cc1ccc(/C=C/S(=O)(=O)NCC(=O)O)cc1
inhibition (at 20 µM): 4.8% (inactive)

COCC(C)n1c(SCC(=O)c2cc(C)n(C)c2C)nc2ccccc2c1=O (centres undefined)
inhibition (at 20 µM): 0.2% (inactive)

COc1ccc(-c2csc(NC(=O)c3ccccc3S(C)(=O)=O)n2)cc1
inhibition (at 20 µM): 0.4% (inactive)

Cc1ccc(CNc2ccc3c(c2)OCO3)c(C)c1
inhibition (at 20 µM): 52.3% (active)

C=CCn1cc(/C=C/c2cc[n+](C)cc2)c2ccccc21
inhibition (at 20 µM): 185% (inactive)

O=C(Nc1ccc(F)cc1)c1oc2ccccc2c1NC(=O)C1CC1
inhibition (at 20 µM): -0.2% (inactive)

O=Cc1ccc2noc(-c3ccc(F)cc3)c2c1
inhibition (at 20 µM): 75.6% (active)
inhibition [1]: 79.8%

Cn1cccc1CC(=O)N/N=C\c1ccccc1
inhibition (at 20 µM): -0.6% (inactive)

COc1ccc(-c2cc(-c3ccco3)[nH]c(=O)c2C#N)cc1
inhibition (at 20 µM): 48.8% (inactive)

COc1ccc(C2/C(=C(/O)c3ccc(F)cc3)C(=O)C(=O)N2c2ccccn2)cc1OC (centres undefined)
inhibition (at 20 µM): 0.2% (inactive)

Cc1ccc(S(=O)(=O)Nc2nc(-c3ccccc3)cs2)cc1
inhibition (at 20 µM): 6.9% (inactive)

Oc1ccc(N=C/C=C/c2ccc(Br)cc2)cc1-c1nc2ccccc2s1
inhibition (at 20 µM): 64.1% (active)

CCOc1ccc(C(Nc2cccnc2)c2cc(Cl)c3cccnc3c2O)cc1 (centres undefined)
inhibition (at 20 µM): 17.1% (inactive)

O=C1N=C(N2CCN(c3ccccc3)CC2)S/C1=C/c1ccco1
inhibition (at 20 µM): -1.8% (inactive)

Nc1c(C(=O)N/N=C/c2cccnc2)oc2nc(-c3ccco3)cc(-c3ccco3)c12
inhibition (at 20 µM): 99.1% (inactive)
inhibition [1]: 9.2%

Cc1cc(O)c(C=Nc2ccc(N3CCOCC3)cc2)c(C)c1Cl
inhibition (at 20 µM): 80.4% (active)
inhibition [1]: 73.9%

CCOC(=O)c1c(S(=O)(=O)Nc2ccccn2)c(C)n(C)c1C
inhibition (at 20 µM): 2.8% (inactive)

Cc1sccc1C1C(C#N)=C(N)SC(N)=C1C#N
inhibition (at 20 µM): 32.9% (inactive)

O=c1[nH]c2c(cc1CNCCN1CCOCC1)c(-c1cccc(F)c1)nn2-c1ccccc1
inhibition (at 20 µM): -1.4% (inactive)

CCc1ccc(-c2cc3c(=O)n(CC(=O)NCCN4CCCCC4C)nc(C)n3n2)cc1 (centres undefined)
inhibition (at 20 µM): -0.3% (inactive)

Cc1ccc(NC2=NCC(=O)N2c2ccc3c(c2)OCCO3)c(C)c1
inhibition (at 20 µM): 0.4% (inactive)

O=C1NC(=S)S/C1=C\c1ccc(SCc2ccccc2)o1
inhibition (at 20 µM): 72.3% (inactive)
inhibition [1]: 15.9%

CCN(CC)C(=O)c1ccc(/C=C/c2c[nH]c3ccccc23)[n+](C)c1
inhibition (at 20 µM): 91.3% (active)
inhibition [1]: 81.7%

COc1cc(/C=C2\SC(=Nc3ccccc3)NC2=O)cc(Cl)c1O
inhibition (at 20 µM): 90% (active)
inhibition [1]: 60.8%

Cc1[nH]c(=O)[nH]c(=O)c1S(=O)(=O)N1CCCC(C(=O)NCCC2=CCCCC2)C1 (centres undefined)
inhibition (at 20 µM): 0.7% (inactive)

Cc1ccc(-c2onc3ccc(C=O)cc23)cc1
inhibition (at 20 µM): -0.6% (inactive)

COC(=O)c1c(C(=O)NCc2ccccc2)ncn1CC(O)COc1ccccc1 (centres undefined)
inhibition (at 20 µM): -0.4% (inactive)

N#C/C(=C\c1ccccc1OCc1ccc(C(=O)O)cc1)c1ccccc1
inhibition (at 20 µM): 19.1% (inactive)

Cc1ccc(/C=C/c2nc3sc(C(=O)O)c(C)c3c(=O)[nH]2)cc1[N+](=O)[O-]
inhibition (at 20 µM): 73% (active)

COc1ccc2c(CC(=O)Nc3ncc(C)s3)coc2c1
inhibition (at 20 µM): 1.1% (inactive)

CCCN1C(=O)/C(=C/c2c(N3CCNC(=O)C3CC(=O)OC)nc3c(C)cccn3c2=O)SC1=S (centres undefined)
inhibition (at 20 µM): 148% (inactive)

CCCNC(=O)Cn1c(=O)/c(=C\c2ccc(-c3cccc([N+](=O)[O-])c3)o2)s/c1=C\C(=O)C(C)(C)C
inhibition (at 20 µM): 23.1% (inactive)

Cc1cc(C)c2nc(N3CCC(C(=O)NCCCN4CCCC4=O)CC3)sc2c1
inhibition (at 20 µM): -0.6% (inactive)

CN(C)c1cccc2c(/C=N/O)ccc(N(C)C)c12
inhibition (at 20 µM): -1.6% (inactive)

CCCC1(c2ccccc2)NC(=O)N(CC(=O)Nc2cc(OC)cc(OC)c2)C1=O (centres undefined)
inhibition (at 20 µM): 0.8% (inactive)

CC(C)OC(=O)CSc1nc(C(C)C)nc2ccccc12
inhibition (at 20 µM): 1.3% (inactive)

O=C(Cn1c(=O)oc2cc(S(=O)(=O)N3CCCC3)ccc21)N1CCN(C2CCCCC2)CC1
inhibition (at 20 µM): 0% (inactive)

COc1ccccc1CC(NC(C)=O)C(=O)NC1CCN(C(=O)Nc2cccc(F)c2)CC1 (centres undefined)
inhibition (at 20 µM): -1.2% (inactive)

O=[N+]([O-])c1c(NCCO)cc(N2CCC3(CC2)OCCO3)c2nonc12
inhibition (at 20 µM): -2.2% (inactive)

Nn1cnnc1SCC(=O)Nc1ccc2c(c1)OCO2
inhibition (at 20 µM): 0.5% (inactive)

COc1ccccc1N=C1NC(=O)/C(=C/c2ccc(N(C)C)cc2)S1
inhibition (at 20 µM): 52.4% (active)

COc1ccccc1N1C(=O)C2C(C(=O)c3ccccc3)=NN(c3ccccc3)C2C1=O (centres undefined)
inhibition (at 20 µM): 72.1% (inactive)
inhibition [1]: 33.6%

COc1ccc(O)c(/C=C2/SC(=S)N(Cc3ccccc3)C2=O)c1
inhibition (at 20 µM): 68.8% (active)
inhibition [1]: 51%

Cc1cc(-n2nc3ccccc3n2)c(O)c([N+](=O)[O-])c1
inhibition (at 20 µM): 0.3% (inactive)

Cc1ccc(N=C2NC(=O)/C(=C/c3cccn3C)S2)cc1C
inhibition (at 20 µM): 2.1% (inactive)

COc1ccc(CNC(=O)Cc2cn(C)c3ccccc23)c(OC)c1
inhibition (at 20 µM): 0% (inactive)

COc1cccc(NC(=O)N(C2CCCCC2)C(C)c2cccs2)c1 (centres undefined)
inhibition (at 20 µM): -4.1% (inactive)

COc1ccc(C)cc1NC(=O)c1ccccc1NS(=O)(=O)c1ccc(Cl)s1
inhibition (at 20 µM): 60.5% (active)

CSc1ccccc1C(=O)NCC(c1ccco1)N(C)C (centres undefined)
inhibition (at 20 µM): -2.2% (inactive)

CCCCCC(=O)NC(=S)Nc1ccc2oc(=O)ccc2c1
inhibition (at 20 µM): -0.3% (inactive)

COC(=O)c1cc(S(=O)(=O)NCC2CCN(Cc3cccc(Cl)c3)CC2)c[nH]1
inhibition (at 20 µM): -0.3% (inactive)

O=[N+]([O-])c1cccc(-c2noc(-c3ccco3)n2)c1
inhibition (at 20 µM): -2.4% (inactive)

O=C(NNC(=S)NC1CCCCC1)c1ccccc1O
inhibition (at 20 µM): 3.3% (inactive)

Cc1ccc(-c2nn(CCC(=O)O)cc2/C=C\C(=O)c2ccc(Br)cc2)cc1
inhibition (at 20 µM): 48.6% (inactive)

O=C(CCCSc1ccccc1)Nc1nc(-c2ccco2)c(-c2ccco2)s1
inhibition (at 20 µM): 58.7% (inactive)
inhibition [1]: 2.6%

CC1=Nc2ccccc2/C1=C/c1sc(=S)n(-c2cccc(C(=O)O)c2)c1O
inhibition (at 20 µM): 112% (active)
inhibition [1]: 134%

CC1=C(C(=O)Nc2ccc(C(=O)NC(C)c3ccccc3)cc2)SCCO1 (centres undefined)
inhibition (at 20 µM): 2.3% (inactive)

Cc1c(OCC(=O)OC(C)(C)C)ccc2c3c(c(=O)oc12)CCC3
inhibition (at 20 µM): 1.6% (inactive)

CSC1=NSC2=NC(=O)/C(=C/c3coc4ccc(O)cc4c3=O)C(=N)N12
inhibition (at 20 µM): 57.5% (active)
